Pf Dd2 growth: inhibitors of Plasmodium falciparum Dd2 growth | P. falciparum Dd2 growth, SYBR Green, 72 h | Potency, µM (highest dose often 28.9 µM), actives largely listed as inhibitors | actives 4.3% (n = 120,000) | AID 1347417; active = well fitted inhibition curve with a large enough effect; note: nearly all actives have a fitted effect of over 65% in size
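Readout: SYBR Green fluorescence, 485 nm excitation, 535 nm emission, after ~16 h lysis at 37C. Before that, Dd2-infected red cells (2.5% hematocrit) grew 72 h with compound, 29 uM top final concentration.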
Hits are given with their value; . = inactive; [ ] = another dose, or the depositor's remark. The full list was thinned out, with hits kept by preference.

SMILES	Pf Dd2 growth
N#CC1=C(N)N(c2ccc(Cl)cc2)C2=C(C(=O)CCC2)C1c1cc(CN2CCOCC2)cs1 (centres undefined)	12.6µM
COc1ccc([C@H]2C[C@@H](O)[C@@H](O)[C@@H]2NCc2ccccc2)cc1	.
Cc1oc2c(c1C(=O)N1CCCCCC1)CN(Cc1cccc(F)c1)CC2	4µM
COCCNC(=O)c1ccc(OC2CCN(S(C)(=O)=O)CC2)c(Cl)c1	.
Cc1cccc(NC(=O)Cn2c(N3CCC(C)CC3)nc(C)cc2=O)c1	.
O=C(c1cc2ccc3cccnc3c2[nH]1)N1CCN(c2ccccc2)CC1	.
COc1ccc2sc(N(Cc3cccnc3)C(=O)c3ccc4c(c3)OCCO4)nc2c1	7.1µM
O=c1cc(-c2ccncc2)oc2c(-c3ccccc3O)nccc12	1.8µM
Cn1nc(C2CCN(C(=O)CC3CCCC3)CC2)c2c1CCOC2	.[5.79 µM]
COc1ccccc1C(=O)N1c2ccccc2C(C)(c2ccc(Cl)cc2)CC1(C)C (centres undefined)	8.9µM
COc1ccc(C(CC(=O)N2CCC(OC)CC2)c2ccccc2)cc1 (centres undefined)	.
CCOc1ccc(-c2cn3c(n2)sc2cc(C(=O)NC4CCCc5ccccc54)ccc23)cc1 (centres undefined)	.
CC(=O)c1ccc(NC(=O)O[C@@H]2CO[C@H]3[C@@H]2OC[C@@H]3NC(=O)c2ccco2)cc1	.
Cn1cnc(S(=O)(=O)N2CC(N(Cc3ccccc3)C3CCOCC3)C2)c1	.
Cc1[nH]nc(CCC(=O)N2CC[C@@H](NC(=O)c3cnccn3)[C@H](O)C2)c1C	.
O=C(Nc1ccc(C(F)(F)F)cc1)c1cc(S(=O)(=O)NC2CCCCC2)ccc1F	7.08µM
Cc1nc(C2CCCN(C(=O)Cc3ccncc3)C2)cc(N2CCOCC2)n1 (centres undefined)	.
COc1cc(C2CC(=O)Nc3c2c(C)nn3-c2nc(C)cc(C)n2)cc(OC)c1O (centres undefined)	.
O=C(O)CC1(CC(=O)N2CC[C@H]3NC(=O)N(c4ccc(F)cc4)C(=O)[C@H]32)CCCC1	.
CCCC(C)N1CC2(CCN(C(=O)c3c(CC)noc3C)CC2)OC1=O (centres undefined)	.
Cc1ccc(C(=O)Nc2ccc(F)cc2)cc1S(=O)(=O)N1CCOCC1	.
COCC(=O)N1CCC2(CC1)Cc1ccccc1NC2=O	.
COc1ccc(CSc2nc3ccncc3n2CC(=O)Nc2ccc(C)c(F)c2)cc1	.
COC1CCN(C(=O)Cc2c[nH]c3ncc(-c4cnn(C)c4)cc23)CC1	.
CN1CCN(c2cc(=O)c3ccnc(-c4cccc(CO)c4)c3o2)CC1	.
SMILES	Pf Dd2 growth
Cc1[nH]c2ccccc2c1CC(=O)NC1CCCc2nc(N(C)C)ncc21 (centres undefined)	.
COc1ccc(OC2CN(Cc3cccc4ccccc34)C2)cc1	.
COc1ccc([C@H]2C[C@@H](O)[C@@H](O)[C@@H]2NCC(C)C)cc1	.
CCC(=O)N1CCC2(CC1)CN(c1ccccc1)C2=O	.
CC(C)(C)c1ccc(-c2cc(C[C@H]3CNCC[C@H]3CC(=O)N3CCC(Cc4ccccc4)CC3)no2)cc1	.
CCOc1ccccc1CN1CCC2(CCN(C(=O)C3CC3)CC2)Oc2ccccc21	.
CCOc1ccc(C(=O)N[C@@H]2CN(c3ncccn3)C[C@H]2CO)cc1	.
CN1Cc2cccn2CC1CNC(=O)c1ccccc1 (centres undefined)	11.2µM
Cn1ccc2cc(-c3ccc4c(n3)c(=O)ncn4CC3CC3)ccc21	.
O=C(c1ccoc1)N1CCC2(CC1)CN(Cc1ccccc1)CC2CO (centres undefined)	.
CCOc1ccccc1NC(=O)Cn1c(=O)n(-c2ccc(F)cc2)c(=O)c2c1cc(C)n2C	.
CC1CCCCN1Cc1nc2c(c(=O)n(C)c(=O)n2C)n1Cc1ccc(Br)cc1 (centres undefined)	.
Cc1ccc(Cl)cc1N1CCN(C(=O)Cn2cnc3onc(-c4ccc(F)cc4)c3c2=O)CC1	.[5.79 µM]
CCOc1ccc(CC(=O)NC2CCN(c3cc(-c4ccccc4)[nH]n3)C2)cc1OCC (centres undefined)	7.94µM
CCNC(=O)NC[C@H]1COCc2nc3cc(C(=O)OC)ccc3n21	.
COc1ccc(Cl)cc1C(=O)NCCc1noc(C)n1	.
CN(CCC1CCOCC1)C(=O)c1cn(Cc2ccccc2F)nn1	.
O=C(NC1CCN(c2ccc(F)cc2)C1=O)c1ccccc1C(F)(F)F (centres undefined)	.
CC(C)c1ccc(-c2noc(SCC(=O)N3CCCCC3C)n2)cc1 (centres undefined)	2.2µM
O=C(NCc1ccccc1)NC1CCN(C(=O)N2CC3CC(C2)[C@H]2CCCC(=O)N2C3)CC1 (some centres undefined)	.
CCn1nc(C)c(C(=O)N[C@H]2CCOC[C@H]2C2CCOCC2)c1C	.
N#Cc1ccc2nc([C@H]3CCN(Cc4ccccc4)C3)[nH]c2c1	.
Cc1cccc(NC(=O)Nc2ccc(C)n(CC(=O)NCCC(C)C)c2=O)c1	.
COc1ccc(C(=O)N2CCC[C@H]2c2nc(-c3ccc(OC)c(OC)c3)no2)c(OC)c1	.
O=C(Nc1ccc(C(F)(F)F)cc1)C1CCCN(S(=O)(=O)c2cccc3cccnc23)C1 (centres undefined)	11µM
SMILES	Pf Dd2 growth
CC(C)CNC(=O)C1Cn2cccc2C(=O)N1C (centres undefined)	.
Cc1noc(-c2ccco2)c1C(=O)NCCC(c1ccccc1)c1ccccc1	.
COc1ccccc1N1CCN(c2ncnc3c2c(-c2ccccc2)cn3-c2cccc(Cl)c2)CC1	.
COc1ccc(N2CCN(C(=O)c3cn(CC(C)C)c(=O)c4c3c3ccccc3n4C)CC2)cc1	10µM
CCOC(=O)c1cc(-c2ccccc2)n(CC(=O)NCc2ccc(C)cc2)c1C	.
Cc1ccc2[nH]c(=O)c(CCC(=O)NC3CCN(Cc4ccccc4)CC3)cc2c1	7.08µM
Cn1ncc(N2CCC(CNC(=O)CN3CCOCC3)C2)cc1=O (centres undefined)	.
COCc1noc([C@@H]2CC(F)(F)CN2C(=O)COc2ccccc2)n1	.
O=C1COc2ccc(Nc3ccccc3)nc2CN1CCOc1ccccc1	.
Cc1ccc(CCNC(=O)c2cc3c(-c4ccccc4F)nn(C)c3s2)cc1	.
Cc1ccccc1-n1cc(CN(C)C(=O)CN2C(=O)OC(C)(C)C2=O)cn1	.
CC(C)[C@H]1CN(CCC(=O)O)C[C@@H]1NC(=O)CCC1CCCC1	.
CN1CCC([C@@H]2CN(S(=O)(=O)c3ccc4c(c3)CCC4)C[C@H]2C(N)=O)CC1	.
CCOC(=O)c1ccc2ncc(C(=O)OCC)c(Nc3ccc(C)c(Br)c3)c2c1	.
CC(C)(C)OC(=O)N1CC(Nc2ccc(O)cc2)C1	11µM
O=C(Nc1ccc(C(F)(F)F)cc1)c1cc(S(=O)(=O)NC2CCCCCC2)ccc1F	5.62µM
CN(C)Cc1cc(C[C@@H]2C[C@H](NCc3ccc(F)cc3)C2(C)C)no1	3.16µM
COCC(=O)N[C@@H]1CNCC[C@@H]1c1nc(C)no1	.[5.79 µM]
COc1ccc(CN2C(=O)C3(CCOCC3)CC2c2nnnn2C(C)(C)C)c(OC)c1 (centres undefined)	.
Cc1cc(Br)ccc1NC(=O)C[C@H]1NC(=O)c2ccccc2NC1=O	.

Screens (PubChem BioAssay)
